Molecules are shown by their SMILES.

Here are results for 40 compounds from ChEMBL document CHEMBL3988442, “University of Dundee, Small-Polar-MMV Screening Library” (2021).

The target in the test is AMP-activated protein kinase, AMPK (Homo sapiens) (UniProt P54646+O43741+P54619+Q9UGJ0+Q9Y478+Q13131+Q9UGI9). In words: AMP-dependent Kinase enzyme assay. An in vitro enzyme assay that detects ADP turnover that is directly proportional to AMPK activity. This uses naive AMPK that is activated during the assay with MK-8722. It is filed as functional. The arrangement: scale not given: direction of the effect not stated beside the values. As to conditions: 30 µM.
Consider `Cc1nnc(C(C)N2CCCN(Cc3noc(C4CC4)n3)CC2)o1` (stereo not given), for which the Percent Effect was -4.62%. The figure for `CN1CCN(CCNC(=O)c2sccc2C2CC2)CC1` is 3.89%; for `Cc1occc1C(=O)Nc1cccc(C(=O)OCC2CCCN2)c1` (stereo not given) it is -5.07%; for `CCN(CC)C(=O)N1CCOCC1c1c(C)nn(C)c1C` (stereo not given) it is 2.79%. Consider `CC(O)CN1CCN(C(=O)CCOc2ccccc2F)CC1` (stereo not given), for which the Percent Effect is -1.3%. The value for `CCOC(=O)CC1CCCCN1C(=O)c1cccc2ccnn12` (stereo not given) was -6.64%; that for `Cc1nc(NC(=O)NCCCN2CCC(C(N)=O)CC2)sc1C` was 6.51%. For `CCc1nccn1CC1CCCN1S(=O)(=O)N1CCCOCC1` (stereo not given), the Percent Effect was determined as 15.2%.

For the compound `CCC(NC(=O)NC1CCN(S(C)(=O)=O)CC1)c1cccs1` (stereo not given), the Percent Effect is -3.19%.

`CC(=O)NCCNC(=O)c1cc(COc2ccccc2)[nH]n1`: the Percent Effect came to 14.5%. For the compound `CN(C(=O)C1CCN(Cc2cnc3ccccn23)CC1)c1ccccc1`, the Percent Effect was -0.957%. The figure for `CS(=O)(=O)NC(=O)c1ccn(-c2ccc(Cl)c(Cl)c2)n1` is 4.97%; for `Cc1noc(C)c1C(=O)N1CCC(n2cccn2)CC1` it is -9.16%; for `Cc1cccn2cc(CNS(=O)(=O)N3CCOCC3)nc12` it is 4.51%. Consider `NC(=O)COc1ccc(CN2CCC(O)(CN3CCCCC3)C2)cc1Cl` (stereo not given), for which the Percent Effect is 2.63%. The value for `Cc1nc(CN(C)S(=O)(=O)c2ccccc2C(F)(F)F)no1` was 4.4%; that for `CN(Cc1cnn(C)c1)C(=O)Nc1cccnc1-n1cccn1` was 0.000815%; that for `CC(C)CN1CCC(NC(=O)N(C)Cc2csc3ccccc23)CC1` was 0.225%. Consider `CCCOc1cccc(OCc2ccon2)c1`, for which the Percent Effect turned out to be 4.13%.

With `Cc1ccccc1C(CC(=O)N1CCc2sccc2C1)NC(N)=O` (stereo not given), the Percent Effect came to 11.7%. The figure for `CCN(CC1=CCN(C)CC1)C(=O)CCOC` is -8.72%; for `Clc1cc(NCc2ncc[nH]2)nc2[nH]ccc12` it is 24.1%. The value for `Cc1cnn(C2CCCN(C(=O)c3cc(-c4ccco4)[nH]n3)C2)c1` (stereo not given) was -19.9%. As for `Cc1nnc2n1CCN(C(=O)C(C)Oc1ccc(C#N)cc1)C2` (stereo not given), the Percent Effect amounted to 13%. The value for `COC(=O)c1ccc(C(=O)NCc2ccco2)nc1` was -1.39%.

Consider `Clc1ccc(N2CCC(OCC3CCCCO3)CC2)nc1` (stereo not given), for which the Percent Effect came to 3.4%. The figure for `Cc1ccc(N2CCCN(C(=O)CCCn3ccnc3C)CC2)nn1` is -0.453%; for `CN(Cc1ccccc1CNC(=O)C1CNC(=O)N1)C1CCCCC1` (stereo not given) it is -6.64%. The value for `c1ccc(CCN2CCN(C3CCOC4(CCOCC4)C3)CC2)nc1` (stereo not given) was -2.83%; that for `c1cnc(N2CCCC(Cc3nccs3)C2)nc1` (stereo not given) was 0.818%.

Regarding `NC(=O)[C@@H]1Cc2ccccc2N1C(=O)C1CC(c2ccccc2)=NO1` (stereo not given in full), the Percent Effect came to 11.5%. The value for `CC(C)(O)CCc1cccc(C(=O)NCc2cnn3cccnc23)c1` was -0.643%; that for `O=C(NCc1nnc2n1CCC2)c1ccc(C2CCCO2)s1` (stereo not given) was 1.37%; that for `Cc1cc(N2CCCC(N(C)C)C2)n2nccc2n1` (stereo not given) was 1.81%. The figure for `Cc1ccc(C(=O)NCCC2CN(C3CCCC3)CCO2)c(C)c1` (stereo not given) is 4.11%. The value for `CNc1nc(C(=O)NCC2CCOc3ccccc3C2)cs1` (stereo not given) was 1.74%; that for `Cn1c(CN2CC[C@](C)(O)C(C)(C)C2)cc2ccccc21` was 12.4%; that for `O=C(CC1COCCN1)N1CCCN(C2Cc3ccccc3C2)CC1` (stereo not given) was -11.6%. In the case of `CC(c1ccc(F)cc1F)N1CCN(CCC(=O)NC(N)=O)CC1` (stereo not given), the Percent Effect was -3.39%. For the compound `O=C(NCc1ccnc(OCC2CC2)c1)C1COc2ccccc2O1` (stereo not given), the Percent Effect came to 1.5%.
